PubChem BioAssay AID1159580 (chemical genetic matrix, 2015)
Several values for one entry are separate records, joined by “and”; a condition that tells them apart may be missing. Equal entries are not always repeated. Screen size: about 5,500 compounds; about 2,000 (36%) were called active. Roughly 18% stayed inconclusive and do not appear here. Cut-off read from the data, not from the text of the source: active = normalized growth mostly below about 0.91 (no sharp cut-off); inconclusive = no clear call, values can overlap the other calls; inactive = mostly above about 0.92. This is one part of the list.

Assay: chemical genetic growth profiling, strain panel (AID 1159580);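 note: tested at 20 µM; growth read once vehicle control cultures reached saturation at 30 °C; 1 = growth at the plate median or of vehicle wells; lower values mean less growth of the strain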
Conditions: S. cerevisiae deletion strains, growth OD

Measured: normalized growth

CC(CCC(=O)O)[C@H]1CCC2C3C(C[C@H](O)[C@@]21C)[C@@]1(C)CC[C@@H](O)C[C@H]1C[C@H]3O (some centres not stated)
inactive: locus YAL013W, strain DEP1, active compounds read low 1.01 | locus YAL021C, strain ccr4, active compounds read low 1.08 | locus YAL026C, strain drs2, active compounds read low 1.03 | locus YAL030W, strain snc1, active compounds read low 1.01 | locus YBL061C, strain skt5, active compounds read low 1 | locus YBR009C, strain hhf1, active compounds read low 1.05 | locus YBR021W, strain FUR4, active compounds read low 0.995 | locus YBR023C, strain chs3, active compounds read low 1.01 | locus YBR171W, strain sec66, active compounds read low 1.02 | locus YBR229C, strain ROT2, active compounds read low 1.01 | locus YBR231C, strain swc5, active compounds read low 1 | locus YBR279W, strain paf1, active compounds read low 1.02 | locus YCL011C, strain gbp2, active compounds read low 1.02 | locus YCL016C, strain dcc1, active compounds read low 1 | locus YCL029C, strain bik1, active compounds read low 1.02 | locus YCL061C, strain MRC1, active compounds read low 1.01 | locus YCL069W, strain vba3, active compounds read low 1.02 | locus YCR088W, strain abp1, active compounds read low 1.01 | locus YDL005C, strain med2, active compounds read low 1.01 | locus YDL035C, strain GPR1, active compounds read low 1.03 | locus YDL040C, strain nat1, active compounds read low 1.02 | locus YDL074C, strain BRE1, active compounds read low 1.02 | locus YDL101C, strain DUN1, active compounds read low 1.02 | locus YDL185W, strain tfp1, active compounds read low 1 | locus YDL192W, strain arf1, active compounds read low 1.01 | locus YDR001C, strain nth1, active compounds read low 1.02 | locus YDR069C, strain doa4, active compounds read low 1.02 | locus YDR101C, strain arx1, active compounds read low 0.985 | locus YDR137W, strain rgp1, active compounds read low 0.991 | locus YDR159W, strain sac3, active compounds read low 1.03 | locus YDR162C, strain NBP2, active compounds read low 1.02 | locus YDR195W, strain ref2 1.03 | locus YDR297W, strain sur2, active compounds read low 0.998 | locus YDR318W, strain mcm21, active compounds read low 1.01 | locus YDR334W, strain swr1, active compounds read low 1.03 | locus YDR335W, strain msn5, active compounds read low 0.986 | locus YDR388W, active compounds read low 1 | locus YDR392W, strain spt3, active compounds read low 0.958 | locus YDR502C, strain sam2, active compounds read low 1.01 | locus YEL003W, strain gim4, active compounds read low 1.02 | locus YEL037C, strain rad23, active compounds read low 1.03 | locus YEL061C, strain CIN8 (second series), active compounds read low 1.02 | locus YEL061C, strain CIN8, active compounds read low 1.03 | locus YER015W, strain faa2, active compounds read low 0.982 | locus YER016W, strain bim1, active compounds read low 0.99 | locus YER110C, active compounds read low 1 | locus YER111C, strain swi4, active compounds read low 1.03 | locus YER155C, strain BEM2 (second series), active compounds read low 1.02 | locus YER155C, strain BEM2, active compounds read low 1.01 | locus YER167W, strain BCK2, active compounds read low 1.02 | locus YFR010W, strain ubp6, active compounds read low 1.03 | locus YGL078C, strain dbp3, active compounds read low 1.01 | locus YGL086W, strain mad1, active compounds read low 1 | locus YGL167C, strain pmr1, active compounds read low 0.995 | locus YGL173C, strain kem1, active compounds read low 1.04 | locus YGL227W, strain vid30, active compounds read low 1.01 | locus YGL240W, strain doc1, active compounds read low 1.01 | locus YGL248W, strain PDE1, active compounds read low 1.02 | locus YGL253W, strain hxk2, active compounds read low 1.02 | locus YGR135W, strain pre9, active compounds read low 0.993 | locus YGR252W, strain gcn5, active compounds read low 0.965 | locus YHR013C, strain ard1, active compounds read low 1.03 | locus YHR027C, strain rpn1, active compounds read low 0.994 | locus YHR030C, strain SLT2, active compounds read low 1.01 and 0.992 | locus YHR079C, strain IRE1 (second series), active compounds read low 1 | locus YHR079C, strain IRE1, active compounds read low 0.975 | locus YHR094C, strain hxt1, active compounds read low 1 | locus YHR129C, strain ARP1, active compounds read low 1.02 | locus YHR142W, strain chs7, active compounds read low 1.05 | locus YHR200W, strain rpn10, active compounds read low 0.994 | locus YIL066C, strain RNR3, active compounds read low 1 | locus YIL073C, strain SPO22, active compounds read low 1 | locus YIL125W, strain kgd1, active compounds read low 1.01 | locus YIR030C, strain dcg1, active compounds read low 1 | locus YJL092W, strain hpr5, active compounds read low 1.01 | locus YJL095W, strain BCK1 (second series), active compounds read low 1.01 | locus YJL095W, strain BCK1, active compounds read low 1.02 and 0.977 | locus YJL115W, strain asf1, active compounds read low 1.03 | locus YJL129C, strain trk1, active compounds read low 1.05 | locus YJL134W, strain LCB3, active compounds read low 1.01 | locus YJL154C, strain vps35, active compounds read low 1.02 | locus YJL164C, strain tpk1, active compounds read low 1.06 | locus YJL166W, strain qcr8, active compounds read low 1.03 | locus YJL168C, strain set2, active compounds read low 1.01 | locus YJL187C, strain SWE1 (second series), active compounds read low 1.01 | locus YJL187C, strain SWE1, active compounds read low 1.01 | locus YJR043C, strain POL32, active compounds read low 0.994 | locus YJR066W, strain TOR1, active compounds read low 0.93 | locus YKL009W, strain mrt4, active compounds read low 0.959 | locus YKL068W, active compounds read low 1.02 | locus YKL085W, strain MDH1 (second series), active compounds read low 1 | locus YKL085W, strain MDH1, active compounds read low 1 | locus YKL160W, strain elf1, active compounds read low 0.995 | locus YKR001C, strain vps1, active compounds read low 1.01 | locus YKR026C, strain gcn3, active compounds read low 1.02 | locus YKR091W, strain srl3, active compounds read low 1.02 | locus YLL001W, strain dnm1, active compounds read low 0.989 | locus YLL026W, active compounds read low 1.01 | locus YLL041C, strain sdh2, active compounds read low 1.02 | locus YLR027C, strain aat2, active compounds read low 1.02 | locus YLR039C, strain RIC1, active compounds read low 1.09 | locus YLR058C, strain SHM2, active compounds read low 1.02 | locus YLR102C, strain apc9, active compounds read low 0.998 | locus YLR113W, strain HOG1, active compounds read low 0.983 | locus YLR221C, strain rsa3, active compounds read low 1.01 | locus YLR258W, strain gsy2, active compounds read low 1.04 | locus YLR262C, strain YPT6 (second series), active compounds read low 1.05 | locus YLR262C, strain YPT6, active compounds read low 1.11 | locus YLR268W, strain sec22, active compounds read low 0.986 | locus YLR320W, strain mms22, active compounds read low 1.03 | locus YLR330W, strain CHS5, active compounds read low 1.01 | locus YLR342W, strain FKS1 (second series), active compounds read low 1.01 | locus YLR342W, strain FKS1, active compounds read low 1 | locus YLR357W, strain rsc2, active compounds read low 1.01 | locus YLR370C, strain arc18, active compounds read low 0.999 | locus YLR371W, strain rom2, active compounds read low 1 | locus YLR384C, strain iki3, active compounds read low 0.991 | locus YLR418C, strain cdc73, active compounds read low 0.994 | locus YML016C, strain PPZ1, active compounds read low 1.03 | locus YML032C, strain rad52, active compounds read low 0.995 | locus YML120C, strain ndi1, active compounds read low 0.998 | locus YML124C, strain tub3, active compounds read low 1.01 | locus YMR058W, strain fet3, active compounds read low 1.03 | locus YMR078C, strain ctf18, active compounds read low 1 | locus YMR125W, strain sto1, active compounds read low 1.02 | locus YMR129W, active compounds read low 0.991 | locus YMR205C, strain PFK2, active compounds read low 1.02 | locus YMR223W, strain ubp8, active compounds read low 1.02 | locus YMR231W, strain pep5, active compounds read low 1.02 | locus YMR307W, strain GAS1, active compounds read low 0.983 | locus YNL067W, strain RPL9B, active compounds read low 1.02 | locus YNL071W, strain lat1, active compounds read low 1.03 | locus YNL128W, strain TEP1, active compounds read low 1.02 | locus YNL183C, strain NPR1, active compounds read low 0.925 | locus YNL209W, strain ssb2, active compounds read low 0.993 | locus YNL233W, strain BNI4, active compounds read low 1.01 | locus YNL248C, strain rpa49, active compounds read low 1.02 | locus YNL250W, strain rad50, active compounds read low 1.01 | locus YNL271C, strain bni1, active compounds read low 1 | locus YNL298W, strain CLA4, active compounds read low 0.999 | locus YNL307C, strain MCK1, active compounds read low 1 | locus YNL322C, strain KRE1 (second series), active compounds read low 1.01 | locus YNR049C, strain mso1, active compounds read low 0.986 | locus YNR052C, strain pop2, active compounds read low 1.03 | locus YOL006C, strain TOP1, active compounds read low 1.07 | locus YOL012C, strain htz1 1.17 | locus YOL147C, strain pex11, active compounds read low 1.01 | locus YOR001W, strain rrp6, active compounds read low 1.02 | locus YOR061W, strain CKA2, active compounds read low 1.02 | locus YOR069W, strain VPS5, active compounds read low 1.02 | locus YOR070C, strain gyp1, active compounds read low 1 | locus YOR080W, strain dia2, active compounds read low 1.01 | locus YOR083W, strain WHI5, active compounds read low 1.01 | locus YOR106W, strain vam3, active compounds read low 1.07 | locus YOR136W, strain idh2, active compounds read low 1.01 | locus YOR144C, strain elg1, active compounds read low 1 | locus YOR184W, strain ser1, active compounds read low 1 | locus YOR231W, strain MKK1, active compounds read low 0.981 | locus YOR265W, strain rbl2, active compounds read low 1 | locus YOR270C, strain vph1, active compounds read low 1.11 | locus YOR290C, strain snf2, active compounds read low 0.982 | locus YOR316C, strain cot1, active compounds read low 1 | locus YPL051W, strain arl3, active compounds read low 1.01 | locus YPL078C, strain atp4, active compounds read low 1.03 | locus YPL106C, strain sse1, active compounds read low 1.01 | locus YPL240C, strain hsp82, active compounds read low 0.996 | locus YPL256C, strain CLN2, active compounds read low 0.957 | locus YPR119W, strain clb2, active compounds read low 1 | locus YPR141C, strain kar3, active compounds read low 1.01 | locus YPR163C, strain tif3, active compounds read low 0.992 | locus YPR167C, strain met16, active compounds read low 1.03 | strain wtn01, active compounds read low 0.993
